In PubChem BioAssay AID504421 (National Center for Advancing Translational Sciences (NCATS), 2011):
The list shows a part of the results. Activity calls are given as the source filed them. The call rests on the fitted dose curve.

Each molecule was assayed against Dual specificity protein kinase CLK4 (Homo sapiens) (UniProt Q9HAZ1) (assay: Kinase Inhibition Study on Inhibitors of CDC-like Kinase 4 (Reaction Biology data): SAR round 2). Conditions: Reaction Biology kinase assay, 10 uM ATP.
Source text: NIH Molecular Libraries Probe Production Centers Network [MLPCN] NIH Chemical Genomics Center [NCGC] MLPCN Grant: 1R03MH084827-01 Assay Submitter (PI): Tom Misteli NCGC Assay Overview: Alternative splicing of pre-mRNAs plays a major role in the regulation of eukaryotic gene expression. Alternative splicing is now thought to be one of the primary reasons for the complexity of higher organisms leading to an average of three protein isoforms per gene. Aberrant splicing can lead to a number of diseases and is known to play a role in rare genetic diseases such as progeria syndrome. Hutchinson-Gilford Progeria Syndrome (HGPS) is a pediatric premature aging disease caused by a spontaneous mutation in the lamin A/C (LMNA) gene due to a single point mutation in the lamin A gene effecting 1 in 4 million people. To identify both specific splicing modulators of the lamin A gene as well as general splicing modulators, a cell-based HTS assay was developed using a minigene reporter system (AIDs, 1459 & 1487). […] This AID summarizes the characterization of lead compounds in Clk4.
All kinase reactions were performed using 10 uM ATP in the assay. 100% activity was taken from kinase reactions with DMSO alone (the vehicle used for compound stock solutions).

Chain of Dual specificity protein kinase CLK4 (Homo sapiens) (Q9HAZ1 whole entry, looked up, canonical isoform): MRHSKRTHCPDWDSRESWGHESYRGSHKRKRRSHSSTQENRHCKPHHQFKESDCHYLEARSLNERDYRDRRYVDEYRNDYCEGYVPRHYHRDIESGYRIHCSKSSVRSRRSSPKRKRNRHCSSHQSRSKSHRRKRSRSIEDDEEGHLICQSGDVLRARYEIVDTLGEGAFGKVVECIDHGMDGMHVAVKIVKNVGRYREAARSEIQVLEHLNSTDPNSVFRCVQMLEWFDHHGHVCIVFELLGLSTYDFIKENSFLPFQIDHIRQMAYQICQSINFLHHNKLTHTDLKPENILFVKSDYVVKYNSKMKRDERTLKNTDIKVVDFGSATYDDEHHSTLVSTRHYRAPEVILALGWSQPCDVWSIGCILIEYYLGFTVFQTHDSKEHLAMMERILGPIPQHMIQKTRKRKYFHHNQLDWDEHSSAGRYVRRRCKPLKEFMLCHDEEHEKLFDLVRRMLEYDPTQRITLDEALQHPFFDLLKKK

Potency, active:
CN(Cc1cncn1C)c1ncnc2ccc(-c3ccc4c(c3)OCO4)cc12 507 nM
CC(Nc1ncnc2ccc(-c3ccc4c(c3)OCO4)cc12)c1ccco1 (centres undefined) 7600 nM
c1coc(CCNc2ncnc3ccc(-c4ccc5c(c4)OCO5)cc23)c1 42 nM
c1nc(N2CCOCC2)c2cc(-c3ccc4c(c3)OCO4)ccc2n1 135 nM
